Measurements: PubChem BioAssay (NCI)
The panel holds about 83,000 compounds, 20% with a hit somewhere; the sample as a whole holds those more often.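 48-hour exposure, single concentration, 96-well plates; percent growth endpoint where 0 means no net growth. Active: below 10.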 Unmarked numbers belong to inactive results. Active and inactive are the calls of the source.

How the values were obtained:
Experiment in all cases: NCI-60 one-dose screen, 48 h (100 = growth as untreated, 0 = no growth, -100 = all killed)
Conditions in all cases: 10 µM unless noted
HCT-15 colon = system: HCT-15 colon
HT29 colon = system: HT29 colon
SNB-75 CNS = system: SNB-75 CNS
SNB-19 CNS = system: SNB-19 CNS
U251 CNS = system: U251 CNS
PC-3 prostate = system: PC-3 prostate
SK-MEL-5 melanoma = system: SK-MEL-5 melanoma
UACC-62 melanoma = system: UACC-62 melanoma
LOX IMVI melanoma = system: LOX IMVI melanoma
SK-MEL-28 melanoma = system: SK-MEL-28 melanoma

Compound | growth (HCT-15 colon) | growth (HT29 colon) | growth (SNB-75 CNS) | growth (SNB-19 CNS) | growth (U251 CNS) | growth (PC-3 prostate) | growth (SK-MEL-5 melanoma) | growth (UACC-62 melanoma) | growth (LOX IMVI melanoma) | growth (SK-MEL-28 melanoma)
CCCCCCNC(=O)Oc1ccc(/C(=C(/CC)Cc2ccccc2)c2ccc(OCCN(CC)CC)cc2)cc1 | 5.48% (active) | -24.3% (active) | 78.8% | 69.2% | 43.2% | 51.6% | 51.2% | 87.6% | 80.1% | 80.8%
Fc1cc(C2=NNC(c3ccc[nH]3)C2)ccc1-n1ccc(C(F)(F)F)n1 (stereo not given) | 94.1% | 92.9% | 87.7% | 91.2% | 77.6% | 72.3% | 98% | 81.3% | 94.2% | 104%
COc1c(Cl)cc(Cl)c2ccc(C=C3C(=O)NC(=S)NC3=O)nc12 | 103% | 109% | 95% | 99.2% | 105% | 105% | 101% | 105% | 101% | 103%
Cc1cc2nc(-c3ccccc3)c(-c3ccccc3)nc2cc1C | 98.1% | 116% | 114% | 104% | 105% | 106% | 92.4% | 85.5% | 100% | 105%
C=C1C(=O)O[C@H]2[C@H]1CC/C(CNC(=O)/C=C/c1ccc(Br)cc1)=C\CC[C@@]1(C)O[C@@H]21 | -64.2% (active) | -74.5% (active) | 48.9% | 15.9% | -28.3% (active) | -55.2% (active) | 28.7% | -93.5% (active) | -95.2% (active) | -66.1% (active)
C[C@H]1[C@H](C)CC[C@]2(CO)CC[C@]3(C)C(=CC[C@@H]4[C@@]5(C)Cc6c([nH]c7ccccc67)C(C)(C)[C@@H]5CC[C@]43C)[C@H]12 | 100% | 68.1% | 87.6% | 80.8% | 72.4% | 68.5% | 97.5% | 81.4% | 79.1% | 79.6%
C#CC(=O)Nc1cccc2c1cc(C)n2-c1nc2c(c(NCc3ccccc3)n1)CCCC2 | -74.4% (active) | -58.2% (active) | -25.6% (active) | -71.9% (active) | -91.9% (active) | -56.5% (active) | -96.1% (active) | -73.7% (active) | -65.8% (active) | -58.4% (active)
O=C(Nc1ccc2ncnc(Nc3ccc(Oc4cccc(F)c4)c(Cl)c3)c2c1)c1ccc(CN2CCOCC2)cc1 | 11.2% | 20.9% | 55.8% | 50.8% | 36.5% | 14.6% | 4.82% (active) | 53.5% | 8.89% (active) | 52.2%
CCSc1ccc2c(c1)N(CCCN1CCN(C)CC1)c1ccccc1S2 | 2.48% (active) | -14.7% (active) | 28.3% | 68.8% | 36.2% | 51.9% | -98.7% (active) | -43% (active) | -82.5% (active) | -85.2% (active)
CN1C2CCC1CN(c1cnc(C(=O)Nc3cc(F)cc4cccnc34)cn1)C2 | 24.2% | 37.1% | 92.5% | 92.7% | 64% | 15.2% | 79.5% | 94.9% | 33.2% | 57.8%
COc1ccc(Cl)cc1NC(=O)c1c(NC(=O)C(F)(F)C(F)(F)F)sc2c1CCCCC2 | 14.9% | 3.87% (active) | -9.76% (active) | 14.5% | 7.27% (active) | 5.18% (active) | -58.3% (active) | 6.99% (active) | 17.6% | 23.3%
C=C(C)[C@@H]1CC[C@]2(C=O)CC[C@]3(C)[C@H](CC[C@@H]4[C@@]5(C)CCCNC(C)(C)[C@@H]5CC[C@]43C)[C@@H]12 | 34.3% | 14% | 110% | 84.6% | 50.4% | 48% | 66% | 69.9% | 84.9% | 96.7%
CC[C@H](C)[C@@H]1NC(=O)[C@H](Cc2ccc(O)cc2)N(C)C(=O)[C@H](Cc2ccccc2)NC(=O)CN(C)C(=O)[C@@H]2CCCN2C(=O)[C@@H](Cc2ccccc2)N(C)C(=O)[C@H](CC(C)C)NC1=O | 41.5% | 4.78% (active) | -11.6% (active) | -8.3% (active) | 6.02% (active) | 2.42% (active) | -67.2% (active) | -28.8% (active) | -18.6% (active) | -43.8% (active)
Clc1ccc(C2CC(c3cccc(Nc4ccncc4)c3)=NN2c2cc(Cl)cc(Cl)c2)cc1 (stereo not given) | -25.2% (active) | 5.22% (active) | 82.8% | 89.2% | 0.417% (active) | 48.9% | 88.9% | 101% | -44.6% (active) | 74.2%
COc1ccc(-c2nc(N=Nc3c(O)[nH]c4ccccc34)nc(N3CCOCC3)c2C#N)cc1 | 69.9% | 49.2% | 44% | 72.6% | 37.8% | 72.7% | 57.5% | 50.3% | 66.8% | 72.2%
COc1ccc(-c2ncc(-c3ccccc3)[nH]2)cc1OC | 104% | 113% | 108% | 104% | 113% | 112% | 106% | 95.3% | 116% | 105%
COc1ccc(/C(C)=N/NC(=O)CSc2nc3ccccc3c(=O)n2Cc2ccc(S(N)(=O)=O)cc2)c(OC)c1 | 96.2% | 111% | 82.9% | 95.5% | 103% | 97.1% | 98% | 96.9% | 94.2% | 110%
Cc1nc2sc(C(=O)Nc3ccccc3)c(N)c2cc1C(=O)c1ccc(C(F)(F)F)cc1 | 103% | 103% | 17.4% | 96.3% | 102% | 102% | 98.1% | 95.3% | 96.9% | 99.7%
CCOC(=O)C1CC(=O)c2cc(OC)c(OC)cc2C1 (stereo not given) | 100% | 88.6% | 91.7% | 100% | 103% | 86.4% | 109% | 88.5% | 104% | 119%
C=C1C(=O)O[C@H]2[C@H]1CC/C(CNC(=O)/C=C/c1ccccc1F)=C\CC[C@@]1(C)O[C@@H]21 | -63.4% (active) | -17.2% (active) | 94.1% | 56.4% | 52.5% | 37.3% | 66.1% | -5.46% (active) | -25% (active) | -33.9% (active)
CC(O)(CO)c1ccccc1 (stereo not given) | 97.8% | 102% | 92.5% | 98.3% | 101% | 91.7% | 102% | 96% | 102% | 102%
Cc1ccc(C2CC(c3cccc(Nc4ccncc4)c3)=NN2c2ccc(Cl)cc2)cc1 (stereo not given) | -88.2% (active) | -58% (active) | -89.9% (active) | -90.2% (active) | -52.2% (active) | -83.4% (active) | -93% (active) | -98.3% (active) | -96.5% (active) | -97.7% (active)
O=C(Nc1cccc(C2=NCCN2)c1)c1ccc(OCCCOc2ccc(C(=O)Nc3cccc(C4=NCCN4)c3)cc2)cc1 | 90.7% | 12.9% | -1.39% (active) | 14.9% | 24.8% | 29.8% | 2.98% (active) | -10.5% (active) | -33.4% (active) | -67.4% (active)
Clc1ccc2c(c1)c(-c1ccccc1)nc1nncn12 | 108% | 104% | 98.3% | 109% | 105% | 111% | 105% | 113% | 102% | 121%
Fc1ccc2nc3c(cc2c1)CSc1nnc(-c2ccc[nH]c2=S)n1N3 | 104% | 108% | 75.8% | 98.1% | 107% | 91.5% | 96.4% | 91.7% | 96.1% | 102%
O=C(CNCCO)Nc1ccc2ncnc(Nc3ccc(OCc4cccc(F)c4)c(Cl)c3)c2c1 | 87.9% | 46.9% | 88.2% | 82% | 69.9% | 84.4% | 89% | 104% | 74.3% | 91%
CC[C@@]12C=CCN3CC[C@]4(c5cc(NC(=O)COc6cc(OCC(=O)Nc7cc8c(cc7OC)N(C)[C@H]7[C@@](O)(C(=O)OC)[C@H](OC(C)=O)[C@]9(CC)C=CCN%10CC[C@]87[C@@H]%109)cc7oc(-c8ccccc8)cc(=O)c67)c(OC)cc5N(C)[C@@H]4[C@](O)(C(=O)OC)[C@H]1OC(C)=O)[C@H]32 | 34.7% | 1.38% (active) | 82.5% | 58.5% | -3.12% (active) | 23% | 103% | 93.8% | 7.97% (active) | 112%
